Experimental data taken from ChEMBL document CHEMBL3988442, “University of Dundee, Small-Polar-MMV Screening Library” (2021).
Among all 66,000 compounds or so, about 960 (1.5%) showed an effect of 50% or more. The list comes from a sample in which strong results are over-represented; it also holds similar structures and randomly drawn compounds.

Tested on: Trypanosoma brucei
Assay: Trypanosoma brucei 72 hour study
Type: functional, organism-based
Parameters: scale not given: in the data most compounds retested in dose-response had high values

## COCC(O)CN(C)c1cc(C(F)(F)F)nc(-c2cccnc2)n1 (centres undefined)
30 µM, 30.03 µM
  Percent Effect: 57.96%

## O=C(CCN1CCc2ccccc21)N1C[C@@H](O)[C@H](N2CCCC2)C1
30.3 µM, […]
  Percent Effect: -36.76%

## Cc1c(C)n(-c2ccccn2)c2nc3c(c(N)c12)CCCCC3
30 µM, 30.03 µM
  Percent Effect: -26.49%

## COc1cc(CNC(C)c2ccc(F)c(F)c2)cc2c1OCCO2.O=C(O)C(=O)O (centres undefined)
30.3 µM, […]
  Percent Effect: 100.7%

## CC1=N[C@@]2(CC[C@@H]3CN(Cc4ccccc4C)C[C@@H]32)C(=O)N1CC1CC1.O=C(O)C(F)(F)F
30.3 µM, […]
  Percent Effect: -63.56%

## O=C(Nc1cccc(CN2CCOC2=O)c1)N1CCCCCC1
30 µM, 30.03 µM
  Percent Effect: -56.22%

## CCCN1CCC(NC(=O)c2csc(C)c2C)CC1
30.3 µM, […]
  Percent Effect: -65.99%

## O=C(COC[C@@]12CCC[C@@H]1CN(C1CCCC1)C2)N1CCCC1.O=C(O)C(F)(F)F
30.3 µM, […]
  Percent Effect: -80.12%

## CSc1ccc(CNC(c2ccccc2F)c2nccn2C)cc1.Cl (centres undefined)
10 µM
  Percent Effect: -81.16%

## CN(C)C(=O)Cc1ccccc1NCc1cccc2cccnc12
30.3 µM, […]
  Percent Effect: 4.964%

## CN(C)C(=O)Cc1ccccc1NCc1cc(C#N)ccc1F
30.3 µM, […]
  Percent Effect: -2.182%

## CN(C)C(=O)Cc1ccccc1NCc1cccc(F)c1F
30.3 µM, […]
  Percent Effect: 97.11%

## CN(C)CCNC(=O)c1sccc1N(C)S(=O)(=O)c1ccc(Cl)cc1
30 µM, 30.03 µM
  Percent Effect: -35.26%

## COc1ccc(-c2ccccc2CN)c(OC)c1
30 µM, 30.03 µM
  Percent Effect: -56.26%

## COc1ccc(-c2ccccc2CCN)c(OC)c1OC
30 µM, 30.03 µM
  Percent Effect: 106.1%

## COc1ccc(-c2cc(CN)ccc2F)c(OC)c1OC
30.3 µM, […]
  Percent Effect: -22.81%

## CO[C@H]1CCN(Cc2ccoc2)C[C@@H]1Cc1ccccc1.O=C(O)C(F)(F)F
30.3 µM, […]
  Percent Effect: -12.49%

## C[C@@H]1C[C@@H]2CCN(C(=O)c3ccncn3)C[C@H]2O1
30 µM, 30.03 µM
  Percent Effect: -27.33%

## COc1cc(N2CCC3(CCCN(C(=O)c4cnccn4)C3)C2)ncn1.O=C(O)C(F)(F)F (centres undefined)
30 µM, 30.03 µM
  Percent Effect: -22.02%

## O=C(NCCCO)c1cc(-c2ccc3c(c2)CCO3)n[nH]1
30 µM, 30.03 µM
  Percent Effect: -14.14%

## O=C(NCCCN1CCOCC1)c1cc(-c2ccc3c(c2)CCO3)n[nH]1
30 µM, 30.03 µM
  Percent Effect: 57.45%

## O=C(NCCN1CCOCC1)c1cc(-c2ccc3c(c2)CCO3)n[nH]1
30 µM, 30.03 µM
  Percent Effect: 31.8%

## O=C(NCc1nnc2n1CCCCC2)N(CC1CCOC1)C1CC1 (centres undefined)
30 µM, 30.03 µM
  Percent Effect: -56.14%

## CNc1cc2c(nn1)CCN(C(=O)c1cccc3c1OCCO3)C2
10 µM
  Percent Effect: -31.25%

## OCC1(Cc2ccc(Cl)cc2)CCN(Cc2ccccc2O)CC1
30.3 µM, […]
  Percent Effect: -146.1%

## COc1cccc(CN2CCC(CO)(Cc3ccc(Cl)cc3)CC2)c1O
30.3 µM, […]
  Percent Effect: 102.9%

## COc1ccc(CN2CCC(CO)(Cc3ccc(Cl)cc3)CC2)c(O)c1
30.3 µM, […]
  Percent Effect: -63.01%

## CC(C)CNC(=O)[C@H]1C[C@@H]2CN(C(=O)Nc3ccc(F)cc3)C[C@H]1O2
30 µM, 30.03 µM
  Percent Effect: -34.27%

## O=S(=O)(c1ccccc1)N1CCC2(CCCN2Cc2ccc(Cl)cc2)C1 (centres undefined)
30.3 µM, […]
  Percent Effect: 61.41%

## CCS(=O)(=O)N1CCCC2(CCCN2Cc2cccc(F)c2)C1.O=C(O)C(F)(F)F (centres undefined)
30 µM, 30.03 µM
  Percent Effect: -82.26%

## O=S(=O)(c1ccccc1)N1CCC2(CCCN2Cc2cccc(F)c2)C1 (centres undefined)
30.3 µM, […]
  Percent Effect: 56.8%

## O=S(=O)(c1ccccc1)N1CCC2(CCCN2Cc2ccccc2Cl)C1 (centres undefined)
30.3 µM, […]
  Percent Effect: 33.63%

## O=C(O)C(F)(F)F.O=S(=O)(c1ccccc1)N1CCC2(CCCN2Cc2cccc(Cl)c2)C1 (centres undefined)
30 µM, 30.03 µM
  Percent Effect: -34.57%

## O=C(O)C(F)(F)F.O=C(O)C(F)(F)F.O=S(=O)(c1ccccc1)N1CCC2(CCCN2Cc2cccnc2)C1 (centres undefined)
30.3 µM, […]
  Percent Effect: -446.5%
